Data on 92 molecules can be found in PubChem BioAssay AID1021 (Emory University Molecular Libraries Screening Center, 2008).

In all, about 220,000 compounds went through this assay and about 2,100 (0.95%) were called active.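 The calls were made as follows: active = compounds that cut the binding signal by more than half at the single screening dose; inactive = the rest.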 Many of the other results were omitted from the sample, so actives are more common in it than they were.

Induced myeloid leukemia cell differentiation protein Mcl-1 (Homo sapiens), sequence (Q07820 whole entry, looked up): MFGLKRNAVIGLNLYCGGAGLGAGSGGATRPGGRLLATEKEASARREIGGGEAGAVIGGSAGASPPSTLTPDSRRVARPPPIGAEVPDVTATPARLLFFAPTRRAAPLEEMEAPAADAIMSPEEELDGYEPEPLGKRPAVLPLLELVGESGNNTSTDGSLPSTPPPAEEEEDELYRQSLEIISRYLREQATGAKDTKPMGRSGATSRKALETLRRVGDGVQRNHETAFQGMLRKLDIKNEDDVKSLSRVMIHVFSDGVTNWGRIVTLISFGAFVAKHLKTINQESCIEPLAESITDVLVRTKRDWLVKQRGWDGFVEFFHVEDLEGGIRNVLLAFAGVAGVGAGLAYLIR

The assay has as its target Induced myeloid leukemia cell differentiation protein Mcl-1 (Homo sapiens) (UniProt Q07820). Description: Mcl-1/Bid binding inhibitors, primary screen, biochemical, TR-FRET, 1536-well (AID 1021).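 Also: His-tagged Mcl-1 with europium anti-His antibody binding Bid BH3 peptide; 0% = Mcl-1 plus peptide wells and 100% = peptide-only wells.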 As to conditions: TR-FRET Mcl-1/Bid-Dy647 peptide binding, at 21.7 µM, active compounds read high.
For `N#Cc1cccc(NC(=O)COC(=O)c2ccccc2C(=O)c2ccc(Cl)c([N+](=O)[O-])c2)c1`, the inhibition was -7.05% (inactive).

In the case of `CC(C)c1ccc2c(c1)c(SC(C)(C)C)c(CC(C)(C)C(=O)O)n2Cc1ccc(Cl)cc1`, the inhibition was 83.2% (active).

As for `O=C(O)CSc1nnc(-c2ccc3c(c2)OCO3)n1-c1ccccc1`, the inhibition is -2.66% (inactive).

On to `Cn1c2ccccc2c2cc(/C=C(\NC(=O)c3ccccc3)C(=O)NCC(=O)O)ccc21`, for which the inhibition is -1.08% (inactive).

On to `CC(C)n1c(=S)[nH]c2cc(C(F)(F)F)ccc21`, for which the inhibition was -33.7% (inactive).

`COC(=O)CCCC1=CC2=C(c3ccccc3)C(=O)C(C)(OC(=O)C3CCCC3)C(=O)C2=CN1c1ccc(OC)cc1` (configuration not stated): the inhibition is -60.4% (inactive).

As to `CC(=O)Oc1cccc(N2C(=O)C3CC=C(Cl)CC3C2=O)c1` (configuration not stated), the inhibition was -19.4% (inactive).

For `CC1=CC2=NC(=O)CC(C)(C(=O)N(CC(=O)NC(C)(C)C)Cc3ccccc3)N2C=C1` (configuration not stated), the inhibition was -15.8% (inactive).

`O=C(N/N=C/c1ccc([N+](=O)[O-])o1)c1cn(-c2ccccc2)nc1-c1ccc(F)cc1`: the inhibition is 25.7% (inactive).

For `CC(O)CNCCOc1cccc(Oc2ccccc2)c1` (configuration not stated), the inhibition is -8.32% (inactive).

Turning to `Cc1ccc(COc2ccc(C(=O)NN)cc2)cc1`, the inhibition was 67.1% (active).

On to `CC(C)n1c(=O)[nH]c2cc(C(=O)Nc3ccccc3)ccc21`, for which the inhibition was -10.9% (inactive).

In the case of `O=[N+]([O-])c1ccc(N/N=C/c2ccccc2)cc1`, the inhibition was -8.01% (inactive).

As for `O=[N+]([O-])c1cc(Cl)cc(/C=N/NC(=S)Nc2cc(S(=O)(=O)N3CCOCC3)ccc2Cl)c1O`, the inhibition was 91.1% (active).

On to `Cc1ccc(N2CCN(/N=C/c3cccs3)CC2)cc1`, for which the inhibition was -7.6% (inactive).

`Cc1cccc(N2Cc3ccccc3C2=NC(=O)c2ccc(Cl)nc2)c1`: the inhibition is -35.5% (inactive).

Regarding `O=S(=O)(c1ccc(-c2ccccc2)cc1)N1CCCC1`, the inhibition is -19.2% (inactive).

Regarding `Fc1ccc(NC(=S)N2CCc3[nH]c4ccccc4c3C2)cc1`, the inhibition was -6.12% (inactive).

In the case of `O=C(O)c1ccc(NS(=O)(=O)c2cccc3nsnc23)cc1`, the inhibition is 101% (active).

For the molecule `CCOC(=O)c1cc2c(=O)[nH]c(C(Cl)(Cl)Cl)nc2o1`, the inhibition was 52% (active).

For the molecule `Cc1cc(F)ccc1NC(=O)C(C)n1c2ccccc2c2nc(=O)cc(C)n21` (configuration not stated), the inhibition was -4.95% (inactive).

Regarding `Cc1cc(C)nc(Nc2ncn[nH]2)n1`, the inhibition was -30% (inactive).

For `COc1ccc(C2c3c(C)nn(-c4ccccc4)c3NC(=O)N2c2ccccc2)cc1` (configuration not stated), the inhibition is 76.8% (active).

For the molecule `O=[N+]([O-])c1cccc(Nc2c3ccccc3nc3ccccc23)c1`, the inhibition is -10.4% (inactive).

As to `COc1ccc2nc(NC(=O)c3ccc(Br)s3)sc2c1`, the inhibition is 4.41% (inactive).

As to `COc1ccc(CN2CCn3ncc(C(=O)Nc4ccc(Cl)cc4Cl)c3C2=O)cc1`, the inhibition is 32% (inactive).

On to `O=C(NCCCn1ccnc1)C(=O)NCC1OCCN1S(=O)(=O)c1cc(F)ccc1F` (configuration not stated), for which the inhibition was -20.9% (inactive).

Regarding `C=CCSC(CC)(CC)C(N)=O`, the inhibition was -11% (inactive).

For the molecule `N#Cc1c(NCCO)ccc([N+](=O)[O-])c1NCCO`, the inhibition is -25.7% (inactive).

With `COc1cc(OC)cc(C(=O)Nc2ccc(-c3nc4ccccc4o3)c(O)c2)c1`, the inhibition was 70.7% (active).

Consider `Cc1ccccc1CCN(CC(=O)NC1CCCCC1)C(=O)c1csnn1`, for which the inhibition is -16.2% (inactive).

`C#CCOCCOCCOCCNc1nc(N2CCN(C(=O)C(Cc3ccc(O)cc3)n3cc(C(N)CC(C)C)nn3)CC2)nc(N2CCN(C(=O)C(Cc3ccc(O)cc3)n3cc(C(N)C(C)CC)nn3)CC2)n1` (configuration not stated): the inhibition is -1.6% (inactive).

As for `Cc1cccc(OCc2ccc(C(=O)Nc3ccc(F)cc3)cc2)c1`, the inhibition was 11% (inactive).

On to `Oc1ccccc1N1CCN(c2ncnc3sc(-c4ccccc4)cc23)CC1`, for which the inhibition was -18.1% (inactive).

Turning to `O=C1[C@@H]2C(c3cccnc3)=NO[C@@H]2C(=O)N1c1ccc(Cl)cc1Cl`, the inhibition was -19.8% (inactive).

`CC1(C)OC(=O)N2CCc3ccccc3C21C` (configuration not stated): the inhibition was 6.73% (inactive).

Consider `COc1ccc(CN(C)C(=S)Nc2ccc(Cl)cc2Cl)cc1`, for which the inhibition is -35.5% (inactive).

Consider `COc1cccc(NC(=O)CN(C)C(C)C(=O)Nc2ccc(C#N)cc2)c1` (configuration not stated), for which the inhibition is -15.1% (inactive).

`Oc1c(Cl)cc(Cl)c(Cl)c1Cc1c(O)c(Cl)cc(Cl)c1Cl`: the inhibition was 100% (active).

Regarding `O=S(=O)(Nc1n[nH]c(C(F)(F)F)n1)c1ccccc1`, the inhibition is -11.3% (inactive).

Consider `Cc1ccc(S/C(=N\S(=O)(=O)c2ccc(Cl)cc2)c2ccccc2)cc1`, for which the inhibition was 61.7% (active).

As to `O=C(NCc1ccc2c(c1)OCO2)c1sccc1Br`, the inhibition was -8.46% (inactive).

For `CCCNC(=O)NC(=O)COC(=O)CC(NC(N)=O)c1ccc(Cl)cc1` (configuration not stated), the inhibition was -14.2% (inactive).

With `O=C(Nc1nnc(SCc2ccccc2)s1)c1ccco1`, the inhibition is -46.6% (inactive).

For `N=C1/C(=C/c2cccn2-c2cccc([N+](=O)[O-])c2)C(=O)N=C2SC=CN12`, the inhibition is 71.5% (active).

Consider `Cc1cc(/C=C2/C(=N)N3C(=NC2=O)SN=C3S(C)(=O)=O)c(C)n1-c1ccccc1`, for which the inhibition was -35.9% (inactive).

Take `Cc1nn(Cc2ccccc2)c2c1C(c1ccccc1)C(C#N)=C(N)O2` (configuration not stated): the inhibition is -17.5% (inactive).

With `CNC(=O)c1cccc2nc3ccccc3nc12`, the inhibition is -18.3% (inactive).

Turning to `Cc1cc(N2CCN(c3ccccc3)CC2)nc(N2CCOCC2)n1`, the inhibition is -98.4% (inactive).

On to `Cc1ccc(C2C3=C(Nc4[nH]n(-c5ccccc5)c(=O)c42)c2ccccc2C3=O)cc1` (configuration not stated), for which the inhibition was 84.6% (active).

As for `COC(OC)c1ccnc(SCc2ccccc2Cl)n1`, the inhibition was -7.91% (inactive).

In the case of `CC(=O)Nc1cc(C(=O)O)ccc1S(=O)(=O)c1ccc(Cl)cc1`, the inhibition was 83% (active).

For `COc1ccc2nc(Nc3nc4cc5c(cc4s3)OCCO5)sc2c1`, the inhibition is -62.6% (inactive).

As to `Cc1cccc(NC(=O)c2ccc3ccccc3n2)n1`, the inhibition was -24% (inactive).

For `O=c1c2[nH]c3ccc(Cl)cc3c2ncn1Cc1ccccn1`, the inhibition is 10.2% (inactive).

As for `Cc1cccn2c(CNCC(C)Oc3cccnc3)c(C(=O)N3CCOCC3)nc12` (configuration not stated), the inhibition was -13.2% (inactive).

As for `CCO[C@@H]1OC(C(=O)NCc2nc3ccccc3[nH]2)=C[C@H](C2CCCCC2)[C@H]1CCCO`, the inhibition is 5.02% (inactive).

As to `Cc1nc2nc[nH]n2c(=O)c1C/C=C/c1ccccc1`, the inhibition was -22.4% (inactive).

`COC(=O)CN1C(C)=Nc2ccc(Br)cc2C1c1ccccc1` (configuration not stated): the inhibition was 67.2% (active).

For the molecule `Nc1nnn(CC(=O)N/N=C/c2ccccc2)n1`, the inhibition was -50.3% (inactive).

In the case of `CCOC(=O)c1c(NC(=O)c2cccs2)sc(C)c1C`, the inhibition was -14.7% (inactive).

`COc1cc(OC)nc(N/N=C(\c2ccccc2)c2ccncc2)n1`: the inhibition was 1.66% (inactive).

Turning to `COc1ccc(NC(=O)CCN2C(=O)/C(=C/c3ccc4c(c3)OCO4)SC2=S)cc1`, the inhibition is -17% (inactive).

`COc1ccccc1C(=O)NNC(=O)c1ccc(NC(=O)c2ccccc2)cc1`: the inhibition was -23.3% (inactive).

As to `NCC(=O)c1cccc2ccc[n+]([O-])c12`, the inhibition is -13.8% (inactive).

Regarding `O=C(CN1CCN(Cc2ccccc2)CC1)NC(c1ccccc1)c1ccccc1`, the inhibition was 26.9% (inactive).

As to `Cc1ccc(N2CCN(C3=NC(=O)/C(=C\c4cccs4)S3)CC2)cc1`, the inhibition is 97.7% (active).

As to `COc1ccc(N2CCN(C(=O)COc3ccc4c(C)cc(=O)oc4c3)CC2)cc1`, the inhibition was -16.1% (inactive).

With `O=C(NC1CC1)C1=C[C@H](c2c[nH]c3ccccc23)C[C@H](OCc2ccc(CO)cc2)O1`, the inhibition is -70.3% (inactive).

Turning to `COc1ccc(CCNc2cc(C)nc3c(-c4ccc(Cl)cc4)c(C)nn23)cc1OC`, the inhibition is 5.91% (inactive).

Regarding `O=C(O)CC1S/C(=N\N=C/c2ccccc2O)N(c2ccc(O)cc2)C1=O` (configuration not stated), the inhibition is -24.9% (inactive).

For the molecule `C#CCOCCOCCOCCNc1nc(N2CCN(C(=O)[C@H](CCC(=O)O)n3cc(C(N)CO)nn3)CC2)nc(N2CCN(C(=O)[C@H](Cc3ccc(O)cc3)n3cc(C(N)[C@H](C)CC)nn3)CC2)n1` (some centres not stated), the inhibition was 62.7% (active).

Turning to `CCNCCC(=O)N1c2ccccc2Sc2ccc(NC(=O)OCC)cc21`, the inhibition was -12.2% (inactive).

As to `COc1ccc(N2C(=O)C3CCCN3C2c2cc(OC)c(OC)cc2OC)cc1` (configuration not stated), the inhibition was -12.4% (inactive).

Consider `CS(=O)(=O)c1ccc2nc(NC(=O)c3ccc(N4CCCC4=O)cc3)sc2c1`, for which the inhibition is -53.4% (inactive).

Turning to `CCOC(=O)N1CCN(C(=O)c2ccc(S(=O)(=O)c3ccc(C)cc3)c(NC(C)=O)c2)CC1`, the inhibition was -11.4% (inactive).

On to `CCn1cc(C(=O)NCc2ccc3c(c2)OCO3)c2cc(OC)c(OC)cc2c1=O`, for which the inhibition is 38.8% (inactive).

With `O=C(O)CSCC(=O)Nc1cccc(C(F)(F)F)c1`, the inhibition is -0.04% (inactive).

For the molecule `O=C(Nc1ccc2oc(-c3ccccc3F)nc2c1)c1ccco1`, the inhibition was -18.3% (inactive).

On to `COc1cccc(/C=N/NC(=O)c2[nH]nc3c2CCc2ccccc2-3)c1O`, for which the inhibition is 53.3% (active).

Regarding `O=c1[nH]c2ccccc2n2c(-c3ccccc3)nnc12`, the inhibition is 64.9% (active).

In the case of `COc1ccc(C(=O)OCC(=O)NCC2CCCO2)cc1[N+](=O)[O-]` (configuration not stated), the inhibition is -15.9% (inactive).

Regarding `O=C(NC1CCCCC1)N1CCc2[nH]c3ccccc3c2C1`, the inhibition was -16.1% (inactive).

With `Cc1cc(NS(=O)(=O)c2ccc(NC(=O)c3cccc(OC(F)F)c3)cc2)nc(C)n1`, the inhibition was -2.38% (inactive).

For the molecule `NC1=NC(=O)S/C1=C\c1ccc(O)cc1`, the inhibition is -45.3% (inactive).

As to `CC(=O)c1ccc(NC(=O)C(C)NCc2ccc(Cl)cc2)cc1` (configuration not stated), the inhibition is 3.24% (inactive).

As to `Cc1ccc(-c2nn(-c3cccc(F)c3)cc2CNCCc2ccncc2)o1`, the inhibition is -20.2% (inactive).

With `CC(=O)Nc1ccc(N2C(=O)C3C4CC(=O)C(c5ccccc54)C3C2=O)cc1` (configuration not stated), the inhibition was -11.5% (inactive).

As for `Cc1ccc(S(=O)(=O)c2ccc(Cl)cc2)cc1S(=O)(=O)NC(C(=O)O)C(C)C` (configuration not stated), the inhibition is 4.83% (inactive).

Take `CCOC(=O)CNC(=O)CSc1nnc(-c2cccc(OC)c2)n1CC`: the inhibition is -3.85% (inactive).

For the molecule `O=c1cc(C(F)(F)F)[nH]c(=O)n1C1CCCCC1`, the inhibition is -10.9% (inactive).

Regarding `O=C(O)c1ccc(/C=N/Nc2nc(N3CCCCC3)nc(N3CCCCC3)n2)cc1`, the inhibition is 5.5% (inactive).

For orientation: inhibition means the relative decrease from the control value, in per cent.
